Laboratory results as given in PubChem BioAssay (NCATS).
Results filed as inconclusive are left out. Activity calls are given as the source filed them. The call rests on the fitted dose curve; in most records, active means well fitted inhibition curve with a large enough effect; inconclusive means small, poorly fitted or top-dose-only effect; inactive means no such curve, though single readings can be large or run the other way.

Assay: qHTS assay for measurement of the activity of small molecule inhibitors on Zika virus induced Caspase-3 activity in human iPSC derived neural progenitor cells (hNPCs) (AID 1224857); further: nearly all actives have a fitted effect of over 65% in size
Details: hNPCs ZIKV-induced caspase-3/7, Caspase-Glo luminescence, 6 h; series mostly up to 45.7 µM
Method in brief: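 Caspase-3/7 induction by a 6-hour ZIKV infection was quantified with a luminescent Caspase-Glo 3/7 reagent incubated 30 minutes at room temperature. Compounds were preincubated with hNPCs for 1 hour; inhibition was calculated against uninfected and infected control wells.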

| SMILES | outcome |
| --- | --- |
| O=S(=O)(O)c1cc(I)c(O)c2ncccc12 | inactive |
| CNCCCC1c2ccccc2C=Cc2ccccc21 | inactive |
| CCN(CC)C(C)CN1c2ccccc2Sc2ccccc21 (stereo not drawn) | inactive |
| Oc1cn2c(n1)Nc1ccc(Cl)c(Cl)c1C2 | inactive |
| Cc1c(O)cccc1C(=O)N[C@@H](CSc1ccccc1)[C@H](O)CN1C[C@H]2CCCC[C@H]2C[C@H]1C(=O)NC(C)(C)C | inactive |
| O=C1c2c(O)cccc2Cc2cccc(O)c21 | inactive |
| NC(=O)N/N=C/c1ccc([N+](=O)[O-])o1 | inactive |
| Cc1ncc(COP(=O)(O)O)c(C=O)c1O | inactive |
| CN(C)CCCN1c2ccccc2Sc2ccc(Cl)cc21 | inactive |
| OCc1cc(C(O)CNCCCCCCOCCCCc2ccccc2)ccc1O (stereo not drawn) | inactive |
| NC(=O)c1ncn([C@@H]2O[C@H](CO)[C@@H](O)[C@H]2O)n1 | inactive |
| CC1=C(/C=C/C(C)=C/C=C/C(C)=C/C(=O)O)C(C)(C)CCC1 | inactive |
| NC(=O)c1ncn([C@@H]2O[C@H](CO)[C@@H](O)[C@H]2O)c1N | inactive |
| CC(C)(O)c1ccccc1CC[C@@H](SCC1(CC(=O)O)CC1)c1cccc(/C=C/c2ccc3ccc(Cl)cc3n2)c1 | inactive |
| CC(CN(C)C)CN1c2ccccc2CCc2ccccc21 (stereo not drawn) | inactive |
| Cn1cc[nH]c1=S | inactive |
| CO/N=C(\C(=O)N[C@@H]1C(=O)N2C(C(=O)O)=C(CSc3nc(=O)c(O)nn3C)CS[C@H]12)c1csc(N)n1 | inactive |
| C=Cc1c(C)c2cc3[nH]c(cc4nc(cc5nc(cc1[nH]2)C(C)=C5CCC(=O)O)C(CCC(=O)O)=C4C)c(C)c3C=C | inactive |
